# In all, about 310,000 compounds went through this assay and about 14,000 (4.5%) showed an effect of 50% or more. The effect is printed as a negative number. The list comes from a sample in which strong results are over-represented; it also holds similar structures and randomly drawn compounds.
# Biological target: human ether-à-go-go-related gene (hERG) potassium channel (human, UniProt Q12809)
# Assay: primary screen, population patch clamp on CHO cells stably expressing hERG; higher = less effect of the substance
# 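Also: peak tail current of the secondary pulse compared with the same well before compound.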
# human ether-à-go-go-related gene (hERG) potassium channel, sequence (Q12809 whole entry, looked up): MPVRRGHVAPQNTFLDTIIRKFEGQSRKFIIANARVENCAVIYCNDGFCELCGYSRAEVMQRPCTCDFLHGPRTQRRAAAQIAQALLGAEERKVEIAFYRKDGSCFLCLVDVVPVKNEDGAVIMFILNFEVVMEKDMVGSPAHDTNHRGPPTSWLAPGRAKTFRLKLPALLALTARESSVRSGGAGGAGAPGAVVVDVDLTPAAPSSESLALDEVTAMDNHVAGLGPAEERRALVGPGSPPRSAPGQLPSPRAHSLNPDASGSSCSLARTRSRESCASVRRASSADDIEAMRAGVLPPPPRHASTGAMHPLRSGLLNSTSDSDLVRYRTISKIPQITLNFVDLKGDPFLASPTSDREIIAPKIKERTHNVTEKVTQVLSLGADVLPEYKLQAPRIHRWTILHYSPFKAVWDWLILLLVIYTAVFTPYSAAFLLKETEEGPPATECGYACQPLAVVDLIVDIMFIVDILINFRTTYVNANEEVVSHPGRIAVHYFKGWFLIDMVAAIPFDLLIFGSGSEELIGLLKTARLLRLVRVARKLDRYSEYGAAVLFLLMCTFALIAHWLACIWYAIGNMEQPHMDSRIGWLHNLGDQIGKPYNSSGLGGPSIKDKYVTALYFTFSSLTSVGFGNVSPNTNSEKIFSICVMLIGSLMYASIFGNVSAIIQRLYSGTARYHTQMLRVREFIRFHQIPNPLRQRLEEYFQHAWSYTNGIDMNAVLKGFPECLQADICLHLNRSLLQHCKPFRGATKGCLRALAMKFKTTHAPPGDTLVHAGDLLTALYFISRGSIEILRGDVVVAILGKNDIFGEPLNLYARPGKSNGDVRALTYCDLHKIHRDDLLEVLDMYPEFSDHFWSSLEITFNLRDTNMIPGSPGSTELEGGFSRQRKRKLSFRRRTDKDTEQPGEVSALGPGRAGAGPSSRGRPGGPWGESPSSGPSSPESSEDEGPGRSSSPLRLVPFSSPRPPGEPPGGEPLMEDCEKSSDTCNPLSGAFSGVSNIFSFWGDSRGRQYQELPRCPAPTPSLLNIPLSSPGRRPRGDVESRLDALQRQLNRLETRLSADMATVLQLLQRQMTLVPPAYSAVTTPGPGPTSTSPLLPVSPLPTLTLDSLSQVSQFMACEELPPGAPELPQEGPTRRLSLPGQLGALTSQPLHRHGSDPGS
row,SMILES,"hERG current change (%, negative = inhibition) at 10uM [%]"
1,O=C(NCCN1CCOCC1)c1ccc2c(c1)N(Cc1ccc(Cl)cc1)CCS2,-29.8
2,COc1ccc(C(=O)c2sc(Nc3ccccc3)nc2N)cc1,18.1
3,COc1ccc(Cl)cc1NC(=O)c1cc(-c2ccc(C)cc2O)n[nH]1,15.9
4,CCOC(=O)C1=C(COC(=O)c2cccc(N(C)C)c2)NC(=O)NC1C (stereo not shown),2.49
5,Cc1cc(C)c(NC(=O)CSc2nnc(CNC(=O)c3ccccc3F)o2)c(C)c1,-6.38
6,CCC(CC)COC(=O)C(C#N)c1nc2ccccc2nc1N1CCN(CC)CC1 (stereo not shown),-72.7
7,CC(C)Oc1cccc(C(=O)C2CCCN(Cc3cccn3-c3cccnc3)C2)c1 (stereo not shown),-27.7
8,CC(NC(=O)c1ccc(N(C)C)c([N+](=O)[O-])c1)c1ccc(-n2ccnc2)cc1 (stereo not shown),-62.9
9,CC1CN(S(=O)(=O)c2ccc(F)cc2)CN1C(=O)N1CCOCC1 (stereo not shown),17.6
10,Cn1c(=O)c2nc(-c3ccccc3)oc2c2ccccc21,-1.46
11,Cc1ccc(C(=O)NC(=S)Nc2cc(C(F)(F)F)ccc2Cl)cc1,20.3
12,COc1ccccc1Oc1ccccc1C(=O)O,0.941
13,COc1ccc(-c2nc3cc(C)ccn3c2NCC2CCCO2)cc1OC.Cl (stereo not shown),-71.2
14,O=C(CN1CCN(S(=O)(=O)N2CCCCC2)CC1)Nc1cc(Cl)ccc1Cl,10.7
15,COC(=O)CN1CCN(C(c2ccccc2)c2ccccc2)CC1,5
16,COc1ccc(OC)c(NC(=O)C23CC4CC(C2)CC(n2cnc(Br)n2)(C4)C3)c1,-41.2
17,CCC(CO)Nc1nc(CN2CCCCC2)nc2scc(-c3ccccc3)c12 (stereo not shown),-68.2
18,COc1ccc(CCC(=O)N2CCN(c3ccc([N+](=O)[O-])cc3)CC2)cc1OC,-81.5
19,Cc1ccc(CSCc2ccc(C(=O)NC3CC3)o2)cc1,-5.31
20,C=CCc1ccc(OCCN2CCc3ccccc3C2)c(OC)c1.O=C(O)C(=O)O,-67.6
21,CCOC(=O)c1sc(C)c(C(=O)NC2CCCCC2)c1N,-4.79
22,CC(NC(=O)/C(=C/c1cccc([N+](=O)[O-])c1)NC(=O)c1ccco1)C(=O)O (stereo not shown),0.397

row,SMILES,"hERG current change (%, negative = inhibition) at 10uM [%]"
1,Cc1csc(NC(=O)c2cc3c(s2)-c2ccccc2OC3)n1,3.36
2,COc1ccc(-n2nc(C(=O)NCC(=O)NCCCN3CC(C)CC(C)C3)c3ccccc3c2=O)cc1 (stereo not shown),-37.2
3,Cc1ccc(Nc2cnn(C34CC5CC(CC(CC(=O)O)(C5)C3)C4)c(=O)c2Cl)cc1,12
4,O=C(NCc1ccccc1)C(=O)NCC1OCCN1C(=O)c1cccs1 (stereo not shown),-65.3
5,COc1ccc(NC(=O)CN2CCC(C(N)=O)(N3CCCCC3)CC2)c(OC)c1,1.56
6,O=C(O)c1cccc([N+](=O)[O-])c1C(=O)Nc1cccc2ccccc12,21.9
7,CCOc1ccc(N(C(=O)c2ccc(S(=O)(=O)N3CCCC3)cc2)C2C=CS(=O)(=O)C2)cc1 (stereo not shown),-51.9
8,COc1cccc(C2CC(=O)C3=C(C2)Nc2ccccc2N(C(=O)CCC(=O)O)C3c2ccc(F)cc2)c1 (stereo not shown),5.1
9,N#CCCn1ncn(-c2ccccc2)c1=S,1.22
10,COc1ccc(CCNCc2ccsc2)cc1OC,1.86
11,CC1CCN(CC(=O)Nc2ccc(N3CCCCCC3)cc2)CC1.O=C(O)C(=O)O,-14.1
12,COC(=O)c1cc(Br)c(=O)n(CCc2ccc(F)cc2)c1,-24.9
13,Cc1ccc(S(=O)(=O)N(Cc2ccc(Cl)cc2)c2ccccc2C(=O)NCc2cccnc2)cc1,-52
14,COc1ccc(O)c(-c2cc(-c3cccs3)[nH]n2)c1,0.169
15,O=[N+]([O-])c1ccc(Nc2ccccn2)c([N+](=O)[O-])c1,-4.46
16,N#Cc1c(NC(=O)CCN2C(=O)c3ccccc3C2=O)oc(-c2ccccc2)c1-c1ccccc1,-11.7
17,CN(C)c1ccc(C=NCCC2(c3ccccc3)CCOC(C)(C)C2)cc1 (stereo not shown),15.3
18,CCN(C(=O)COC(=O)c1ccc(C)c(S(=O)(=O)N2CCCCC2)c1)C1CCS(=O)(=O)C1 (stereo not shown),-66.5
19,CCOc1ccc(OCC(O)CN2CCc3ccccc3C2)cc1.Cl (stereo not shown),-66.3
20,O=C(COc1coc(CN2CCN(c3ccccc3F)CC2)cc1=O)NC1CCCCC1,-21.6
21,CCOc1ccc(CN2CCN(Cc3ccon3)CC2CCO)cc1 (stereo not shown),-62.8
22,O=C(NC1CCC(O)CC1)c1ccc(-c2ccc([N+](=O)[O-])cc2)o1 (stereo not shown),-76.2

row,SMILES,"hERG current change (%, negative = inhibition) at 10uM [%]"
1,O=C1CC(=O)N(CCc2ccccc2)C(=O)N1CCc1ccccc1,6.19
2,COc1cc(CNC(C)c2ccccc2)cc(Cl)c1OCC(=O)Nc1ccccc1.Cl (stereo not shown),9.86
3,COC(=O)NCC(c1ccco1)N1CCN(c2ccc(F)cc2)CC1 (stereo not shown),-1.75
4,C=CCc1cccc(/C=N/NC(=O)c2ccccc2Br)c1O,-50.2
5,CCn1c(SCC(=O)N/N=C/C=C/c2ccccc2[N+](=O)[O-])nnc1-c1ccc(Cl)cc1,-15.6
6,COc1ccc(NC(=S)N(CCN(C)C)Cc2cccs2)cc1,-33.9
7,COc1ccc(-c2noc(CN(C)S(=O)(=O)c3ccc(Cl)cc3)n2)cc1OC,-9.85
8,O=C(CN1CCCC1)N/N=C/c1ccc(-c2cccc(Cl)c2)o1,-62.2
9,O=C(O)C(=O)O.OC(CNC1CCCCCCC1)c1ccccc1 (stereo not shown),2.95
10,CCC(CC)NC(=O)COC(=O)c1ccc(OCC(=O)Nc2ccccc2OC)c(OC)c1,11.4
11,O=C(NC1CCS(=O)(=O)C1)/C(=C/c1ccc(Cl)cc1)NC(=O)c1ccccc1 (stereo not shown),-55
12,CC(=O)c1ccc(OCCCC(=O)Nc2cc(S(=O)(=O)N(C)C)ccc2C)cc1,0.514
13,Nc1nnc(/C=C/c2ccccc2Cl)s1,12.1
14,CCOC(=O)C1C(=O)C=C(c2ccc(C)cc2)CC1c1ccco1 (stereo not shown),5.34
15,CCOC(=O)C1CCN(S(=O)(=O)c2ccc(OCC(=O)OC)cc2)CC1,-9.54
16,CCOc1ccc(CN(C)CC(=O)c2c(N)n(Cc3ccccc3)c(=O)n(CC)c2=O)cc1OC,-75.5
17,O=C(O)CN1C(=O)/C(=C\c2ccccc2OCc2ccc(Cl)cc2)SC1=S,15.3
18,O=c1[nH]c2ccc(NS(=O)(=O)c3ccc(Cl)cc3)cc2[nH]1,15.8
19,O=C(NCCO)c1ccc(-c2nnc(Nc3ccc(O)cc3)c3ccccc23)cc1,16.8
20,CC1CCCN(C(=O)CNC(=O)Cn2ccc3ccccc3c2=O)C1 (stereo not shown),-5.78
21,CCOc1cccc(CN2CCCC(N3CCN(c4cccc(Cl)c4)CC3)C2)c1O (stereo not shown),-58.7
22,COc1cc2c(-c3ccc4[nH]ccc4c3)c(-c3ccc(C#N)cc3)oc(=O)c2cc1OC,20.9

row,SMILES,"hERG current change (%, negative = inhibition) at 10uM [%]"
1,COC(=O)/C=C1/SC(=NC(=O)c2ccc(Cl)cc2)NC1=O,26.7
2,Cc1ccccc1OCCn1cnc2cc([N+](=O)[O-])ccc2c1=O,-7.38
3,O=C(COC(=O)c1cccc(Oc2ccccc2)c1)NCc1ccco1,3.19
4,CC(C)Cn1c(C(C)C)nc([N+](=O)[O-])c1Sc1ccc(Cl)cn1,-6.57
5,O=C(CN1CCCC1)Nc1ccc(NC(=O)Nc2ccccc2Cl)cc1,-21.5
6,CCN(CC)CCN(Cc1cc2cc3c(cc2[nH]c1=O)OCCO3)C(=O)NC1CCCCC1,-28.7
7,COc1ccc(C(CNC(=O)C(CCSC)NC(=O)c2ccccc2Cl)N2CCCC2)cc1 (stereo not shown),-34.9
8,O=C(NCCNC(=O)c1ccccc1Br)c1ccccc1Br,8.51
9,CC1Cc2ccccc2N1C(=O)Cn1cnc2ccccc2c1=O (stereo not shown),21.8
10,CC(C(=O)NCC(=O)Nc1ccc(F)c(F)c1F)N1CCN(c2ccc(O)cc2)CC1 (stereo not shown),-6.1
11,CCOc1ccccc1N(CC(=O)NC(C)(C)C)C(=O)Cn1nnc(-c2ccc(C)o2)n1,-16
12,CCOC(=O)N1CCc2c(sc(NC(=O)CN3CCOCC3)c2C#N)C1,-1.09
13,COc1ccc(Cl)cc1NC(=O)CN(C)Cc1ccc(OC)c(OC)c1,-9.72
14,Cc1cccc(N2CCN(C(=O)c3ccc(CS(=O)Cc4cccc(Cl)c4)o3)CC2)c1C (stereo not shown),-13.5
15,CCN1C(=O)CC(N2CCC(Cc3ccccc3)CC2)C1=O (stereo not shown),-2.52
16,COc1ccc(CNC(=O)C(C)n2nc(C)c3c(C)n(-c4ccc(C)cc4)nc3c2=O)cc1 (stereo not shown),-50.1
17,S=C(NCCN1CCOCC1)Nc1ccc(Cl)cc1Cl,-18
18,CC(=O)c1ccc(N2CCN(C(=O)CCS(=O)(=O)c3ccc(C)cc3)CC2)cc1,-41
19,CS(=O)(=O)N1CCN(C(=O)c2csc3ccccc23)CC1,2.35

# From article PMC4336329 (PLoS ONE, 2015)
